aSyn UTR act – Activators working through SNCA 5'UTR binding (MLPCN); AID 1814; alpha-synuclein 5'UTR reporter, activators screen; 300,000 tested, 7.1% active; activity score, % (tested at 7.5 µM), hits read low; in the data active means activity score below about -60%
Numbers without * were called inactive. A selection follows.

SMILES	aSyn UTR act
CCc1ccc2c(c1)C(c1ccc([N+](=O)[O-])cc1)=NNC(c1ccc(F)cc1)=N2	-79*
N#C/C(C(N)=O)=C1/CCc2ccccc2N1	-63*
COc1ccc(/C(C)=N/Nc2cccc(C(=O)O)c2)cc1OC	-113*
COc1ccc(C(=O)N/C(N)=N/c2nc3ccccc3o2)cc1	-216*
COc1cccc(-c2nc(-c3ccncc3)no2)c1	-114*
COc1ccccc1-c1cnn2c(NCCc3ccccc3)cc(C)nc12	-112*
c1ccc2c(c1)Cc1cc(CN3CCOCC3)ccc1-2	-113*
C/C(N)=C(/C#N)C(=O)CSc1nnc(Nc2ccccc2C)s1	-77*
CC1CCN(c2ccc(NC(=O)Cc3ccccc3)cc2)CC1	-82*
O=C(NCc1ccco1)c1cc(-c2ccc3c(c2)OCO3)on1	-97*
COC(=O)N/N=C/c1ccc([N+](=O)[O-])s1	-142*
O=C(/C=C/c1ccccc1)CC(=O)c1ccccc1O	-201*
O=C(Nc1ccc2c(c1)OCO2)c1cc(C2CC2)on1	-148*
CCCN(CCC)CCCNC(=S)Nc1ccc2nc(N3CCCC3)cc(C)c2c1	-72*
Cc1cc(/C(N)=N/OC(=O)c2cccc(Cl)c2)no1	-193*
CC(=O)c1sc(-c2ccc(F)cc2F)nc1C	-75*
Fc1cc(F)c2nc(Nc3nc4cc5c(cc4s3)OCO5)sc2c1	-176*
Cc1ccc(C(=O)Nc2cnc3sc(C)nn3c2=O)cc1	-100*
O=C(NN=C1C2CC3CC1CC(Cl)(C3)C2)c1ccccn1	-137*
O=C(Nc1ccc2nc(-c3ccc(Br)o3)[nH]c2c1)c1cccs1	-112*
COc1cccc(-c2noc(-c3cccnc3)n2)c1	-152*
Cc1ccc(N=Cc2ccc(N(C)C)cc2)cc1C	-123*
O=C(/C=C/Nc1cccc(C(F)(F)F)c1)c1ccco1	-174*
COc1ccc(-c2nsc3c(N4CCCC4)ncnc23)cc1	70
COc1ccc2c(c1)C(C)=CC(C)(C)N2S(=O)(=O)c1ccc(NC(C)=O)cc1	71
SMILES	aSyn UTR act
O=C(/C=C/c1ccccc1)N1CCC(c2ccccc2)C1 (stereo not given)	-82*
COc1cccc(N=Nc2c(C)[nH]n(-c3ccccc3)c2=O)c1	-145*
CN(C)/N=C/C=C1\CCC/C(=C/c2cccs2)C1=O	-173*
O=c1c(Cl)c(O)c2cccc3c4ccccc4n1c23	-64*
COc1ccc(NCc2nnc(SCC(=O)Nc3cc(C(F)(F)F)ccc3Cl)o2)cc1	-63*
O=C(NNC(=O)c1ccc(O)cc1O)c1ccc(Cl)cc1	-72*
O=C(OCc1ccc(Cl)c(Cl)c1)c1ccc[nH]1	-82*
NC(=O)C1=C[C@H](c2ccccc2)C[C@H](OCc2ccc(CO)cc2)O1	-67*
Cc1ccc(/C=N/NC(=O)c2ccco2)s1	-136*
CC(=O)Nc1ccc(C(=O)NCCc2ccccc2)cc1	-131*
O=C(Nc1ccc(CN2CCOCC2)cc1)c1ccc(Br)o1	-104*
Cc1nn(Cc2ccc(Cl)c(Cl)c2)c(C)c1NC(=O)c1cc(-c2ccc3c(c2)OCO3)on1	66
O=C(Nc1ccc2c(c1)OCCO2)c1cccc(S(=O)(=O)N2CCOCC2)c1	-88*
O=C(Nc1nccs1)C(=O)c1c[nH]c2ccccc12	-165*
Cn1c(COc2ccccc2Br)nc2ccccc21	-145*
Cn1ccnc1SCC(=O)Nc1nc2ccccc2s1	-125*
O=C(Nc1nc2c(s1)CCCC2)c1ccc(Br)s1	-93*
COC(=O)c1cc2c(=O)c3ccccc3oc2nc1C	-172*
CCOC(=O)c1sc(NC(=O)c2cccs2)cc1C	-88*
COc1ccc(-c2csc(=NCCO)n2-c2ccccc2)cc1	-99*
COc1ccccc1C(=O)Nc1nnc(C)s1	-211*
CC(C)(C)C(=O)/C=C(N)/C=C/c1ccccc1	-76*
Cc1ccc(NCCC(=O)c2ccc(Cl)cc2)cc1	-119*
CCCNC(=O)c1ccccc1NC(=O)c1ccc2c(c1)NC(=O)C(C)S2 (stereo not given)	-96*
O=C(Nc1nnc(Cc2ccccc2)s1)c1ccccc1	-160*
SMILES	aSyn UTR act
CC(C)c1ccc(NC(=O)c2sccc2-n2cccc2)cc1	-146*
COc1cc(/C=N/NC(=O)c2ccncc2)ccc1OCC(=O)Nc1cccc([N+](=O)[O-])c1	-111*
CCOc1ccc(Nc2ccc([N+](=O)[O-])c3nonc23)cc1	-123*
COC(=O)Nc1nnc(-c2ccccc2Cl)s1	-94*
Cc1nccc(-c2ccc(-n3cnc4ccccc43)cc2)n1	-96*
Cc1cccc(NCc2ccc(O)c3ncccc23)c1C	56
CCOC(=O)C1CCCN(C(=O)c2ccc3oc(Cc4ccccc4)nc3c2)C1 (stereo not given)	-207*
Cc1noc(C)c1COC(=O)c1ccc(-c2nc3ccccc3s2)s1	-206*
O=C(CN1CC[n+]2c(-c3cccs3)csc21)c1ccc(-c2ccccc2)cc1	-65*
CCCC(=O)NC(=S)Nc1ccc(C(C)=O)cc1	-84*
O=C(Nc1ccc2ccccc2c1)c1cc(F)c(F)cc1Cl	-140*
c1ccc(CN2CCC(Nc3nc(-c4ccccc4)nc4ccccc34)CC2)cc1	72
Nc1nonc1-n1nnc(C(=O)N/N=C/c2ccc(OCc3ccccc3)cc2)c1CN1CCCCC1	-112*
Clc1c(-c2ccccc2)nnn1-c1ccccc1	-65*
O=C(Nc1cccc(C(F)(F)F)c1)c1cnc2n(c1=O)CCS2	-108*
C(=N\Nc1nc2ccccc2[nH]1)/c1ccc2c(c1)OCO2	-222*
Cc1ccnc(Nc2nc(-c3sc(C)nc3C)cs2)c1	-161*
COc1ccc(NC(=O)c2cc(C)on2)cc1	-106*
COc1ccc(-n2nc([N+](=O)[O-])c(=NCc3cccnc3)n2O)cc1	-121*
CC(C)c1ccc(/C=C/C(=O)N2CCOCC2)cc1	-156*
CC1CCc2nc(NC(=O)Nc3ccc4c(c3)OCO4)sc2C1 (stereo not given)	-123*
Cc1cc(NC(=O)c2ccc(Br)c([N+](=O)[O-])c2)no1	-81*
c1ccc(CSc2n[nH]c(-c3ccco3)n2)cc1	-64*
COCCn1c(C)cc(/C=C2/NC(=O)N(c3cccc(Cl)c3)C2=O)c1C	-133*
COc1ccc2c(c1)Cc1sc(NC(=O)c3cccnc3)nc1-2	-63*
SMILES	aSyn UTR act
CCOC(=O)N1CCN(C(=O)c2cc(COc3c(F)cccc3F)on2)CC1	-151*
O=C(/C=C/c1cccs1)Nc1nc(-c2ccccc2)cs1	-246*
O=C(N/N=C/c1ccncc1)c1ccccn1	-90*
CCC(=O)Nc1ccc2c(c1)ncn2-c1ccccc1	-75*
COC(=O)c1ccc(N=Nc2ccccc2)cc1	-132*
O=C(CCc1ccccc1)Nc1ccccc1[N+](=O)[O-]	-83*

Bioassay records from PubChem BioAssay.
